Article PMC4666376, “Characterisation of aptamer–target interactions by branched selection and high-throughput sequencing of SELEX pools”

target: PAI-1 wild type, active (human, UniProt P05121 24-402); assay: branched SELEX with high-throughput sequencing; PAI-1 immobilised on polyclonal anti-PAI-1 antibody; HBS (10 mM HEPES pH 7.4, 140 mM NaCl), 2 mM MgCl2, 2 mM CaCl2, 0.1% BSA; RNA pool 100 nM; PAI-1 captured on antibody-coated wells; 45 min; binding temperature not stated (PAI-1 capture at room temperature); high values mean tight binding; conditions: protein: recombinant; tags: N-terminal His6; structured_RNA; 2'-F pyrimidines;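 further: Pool frequency after one selection round with this target divided by frequency before selection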
Sequence (P05121 24-402): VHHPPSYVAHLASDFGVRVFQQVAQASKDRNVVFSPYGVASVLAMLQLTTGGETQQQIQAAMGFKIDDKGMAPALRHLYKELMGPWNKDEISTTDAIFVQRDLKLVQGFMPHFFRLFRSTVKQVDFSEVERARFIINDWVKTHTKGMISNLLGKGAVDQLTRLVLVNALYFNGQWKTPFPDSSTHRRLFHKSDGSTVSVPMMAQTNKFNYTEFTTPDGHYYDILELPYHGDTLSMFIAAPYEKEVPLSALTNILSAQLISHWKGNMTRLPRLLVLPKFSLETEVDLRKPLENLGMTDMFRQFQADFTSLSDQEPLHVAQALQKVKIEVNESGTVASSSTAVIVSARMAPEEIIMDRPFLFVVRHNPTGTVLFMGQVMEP

| Sequence | binding signal [enrichment factor] |
| --- | --- |
| GGGGCCACCAACGACAUUGCCGUAGUGCAGGGUUGCUUGCAUGAUCAAUUGUUGUUGAUAUAAAUAGUGCCCAUGGAUC | 2.1 |
| GGGGCCACCAACGACAUUGUCGUAGGCAAGUGUACGAAUCUUUGCUGACCAGUGUUGAUAUAAAUAGUGCCCAUGGAUC | 2.67 |
| GGGGCCACCAACGACAUUUAAGUUCGUCUCACUGACUCUGCAGUGAGUCUAAUGUUGAUAUAAAUAGUGCCCAUGGAUC | 7.58 |
| GGGGCCACCAACGACAUUUUGUAGGUGUCAACUACCGACCGUCGUUUGCAUUAGUUGAUAUAAAUAGUGCCCAUGGAUC | 1.24 |
| GGGGCCACCAACGACAUUGUCGUAGGCAGAUAGAUUAUAUCCGCUGACCAGUGUUGAUAUAAAUAGUGCCCAUGGAUC | 2.25 |
| GGGGCCACCAACGACAUUGUGACCCACCAUUAUAUGGUGACUAGUAGCGUGUUGUUGAUAUAAAUAGUGCCCAUGGAUC | 0.17 |
| GGGGCCACCAACGACAUUACACUGUAGCGAGCCAGACUCGCGACCAAAUGCGUUGAUAUAAAUAGUGCCCAUGGAUC | 0.89 |
| GGGGCCACCAACGACAUUCGCACUGUAGCUAUGUGGAUAGCGACCAGAAUUUCGUUGAUAUAAAUAGUGCCCAUGGAUC | 2.51 |
| GGGGCCACCAACGACAUUAUGAGCCCUAUCUAUCGACCGAUCAUGUCACGUAGGUUGAUAUAAAUAGUGCCCAUGGAUC | 1.38 |
| GGGGCCACCAACGACAUUUGGCGAGAUGCCAUCUUUACCUUAAUAGGUAGUUCGUUGAUAUAAAUAGUGCCCAUGGAUC | 2.77 |
| GGGGCCACCAACGACAUUGAGCUACGGCUAAGCCGCUAUAGUCUUCAGGAAUCGUUGAUAUAAAUAGUGCCCAUGGAUC | 0.33 |
